From PubChem BioAssay (Tox21) come the findings set out here.

Test [1] in a line: Nuclear factor erythroid 2-related factor 2/antioxidant responsive element (Nrf2/ARE) small molecule agonists: qHTS cell viability counter screen in human keratinocytes (AID 1919968; active means well fitted curve in the direction sought with a large enough effect in the repeat runs; an effect the other way counts as inactive or inconclusive; further: nearly all actives have a fitted effect of over 55% in size). Summed up:
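In human HaCaT keratinocytes stably expressing an ARE-driven luciferase, compound exposure lasted 23 h at 37 C under 5% CO2. Viable cells are quantified with a protease-based fluorogenic reagent (CellTiter-Fluor) read 1 h after addition.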

Test [2] can be described thus: Nuclear factor erythroid 2-related factor 2/antioxidant responsive element (Nrf2/ARE) small molecule agonists: luciferase reporter gene qHTS assay in human keratinocytes (AID 1919969). Further: nearly all actives have a fitted effect of over 35% in size. Further: potency means the concentration at half of the fitted maximal effect.
In test [3] the target is Gonadotropin-releasing hormone receptor (Homo sapiens) (UniProt P30968). Kind of test: Human gonadotropin-releasing hormone receptor (GnRHR) small molecule agonists, calcium flux assay in GnRHR-HEK293 cells (AID 1920063). Further: nearly all actives have a fitted effect of over 35% in size. Summed up:
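Intracellular calcium rise is the read-out: engineered human GnRHR HEK293 cells, dye-loaded, are exposed to DMSO-dissolved compounds and fluorescence at Ex/Em 480/540 is tracked for 3 min.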

Test [4] has as its target KiSS-1 receptor (Homo sapiens) (UniProt Q969F8). Kind of test: Human kisspeptin (KISS1R) small molecule agonists, calcium flux assay in KISS1R-HEK293 cells (AID 1920064; active means well fitted curve in the direction sought with a large enough effect in the repeat runs; an effect the other way counts as inactive or inconclusive). The method in brief: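 Concentration-response testing used 15 concentrations in triplicate on human KISS1R-expressing HEK293 cells. Calcium-dependent fluorescence (Ex/Em 480/540) was followed kinetically for 3 min after compound transfer.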

Test [5] can be described thus: G protein-coupled receptor (GPCR) small molecule agonists, calcium flux assay: HEK293 wild type cell line counter screen (AID 1920065). The method in brief:
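Fluorescence intensity signals activation. After overnight (18 h) culture and a 1 h calcium dye load at 37 C, compounds are added by pin tool and the plate read at 480/540 nm for 3 min in 1 s steps.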

Test [6] in a line: p53 small molecule agonists, cell-based qHTS assay with human liver microsomes (AID 1963577).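 Further: p53 response element beta-lactamase reporter cells with liver microsomes plus NADPH.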 Summed up:
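Reporter activation was measured by LiveBLAzer fluorescence intensity in p53RE-bla cells, which had been exposed to compounds for 16 h at 37 C alongside 0.5 mg/mL human liver microsomes and 0.5 mg/mL NADPH (final concentrations).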

A short description of test [7]: p53 small molecule agonists, cell-based qHTS assay with rat liver microsomes (AID 1963578). The method in brief:
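Compound in DMSO added to p53RE-bla cells 5 h post-plating; rat microsomes/NADPH 0.5 mg/mL final; 16 h, 37 C; LiveBLAzer 2 h RT.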

Test [8] in a line: p53 small molecule agonists, cell-based qHTS assay with human liver microsomes: qHTS cell viability counter screen (AID 1963579). Further: nearly all actives have a fitted effect of over 45% in size. Summed up: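 HLM-supplemented (0.5 mg/mL final) and NADPH-supplemented (0.5 mg/mL final) p53RE-bla cultures, 4,000 cells per well, were dosed with compounds in DMSO for 16 h at 37 C; luminescent ATP detection (CellTiter-Glo, 30 min, room temperature) quantified surviving cells.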

Test [9] is described as follows: p53 small molecule agonists, cell-based qHTS assay: qHTS cell viability counter screen (AID 1963581). Further: nearly all actives have a fitted effect of over 45% in size. Further: potency means the concentration at half of the fitted maximal effect. The method in brief:
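Luminescence from CellTiter-Glo, reflecting ATP content, serves as the cytotoxicity measure; it is taken after the 2 h reporter substrate step in HCT-116 p53RE-bla cells dosed for 16 h at 37 C.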

Test [10] concerns the target 5-hydroxytryptamine receptor 2A (Homo sapiens) (UniProt P28223). Kind of test: 5-hydroxytryptamine receptor 2A (HTR2A) small molecule antagonists, cell-based qHTS assay (AID 1963586). Further: nearly all actives have a fitted effect of over 45% in size. Summed up: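 CHO cells stably expressing human HTR2A were plated for 18 h at 37 C, then loaded with calcium dye for 1 h. Compounds were preincubated 5 min at room temperature before DOI (4 nM solution) was added. Kinetic fluorescence was read for 3 min.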

For test [11] the target is unchanged. Kind of test: 5-hydroxytryptamine receptor 2A (HTR2A) small molecule agonists, cell-based qHTS assay (AID 1963587). Further: nearly all actives have a fitted effect of over 30% in size. Summed up: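 CHO cells stably expressing human HTR2A, plated 18 h, loaded with calcium dye 1 h at 37 C. Agonist mode: compounds added and intracellular calcium fluorescence recorded kinetically for 2 min at 1 sec intervals.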
For test [12], the target named is Muscarinic acetylcholine receptor M1 (Homo sapiens) (UniProt P11229). Kind of test: Cholinergic receptor muscarinic 1 (CHRM1) small molecule antagonists, cell-based qHTS assay (AID 1963588). Further: nearly all actives have a fitted effect of over 40% in size. Further: potency means the concentration at half of the fitted maximal effect. The method in brief: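 Compounds were tested at 15 concentrations in three independent runs. Dye-loaded CHRM1-CHO cells were exposed 5 min at room temperature before stimulation by acetylcholine added at 50nM. Intracellular calcium was read kinetically on FDSS for 3 min.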
Chain of Muscarinic acetylcholine receptor M1 (Homo sapiens) (P11229 whole entry, looked up): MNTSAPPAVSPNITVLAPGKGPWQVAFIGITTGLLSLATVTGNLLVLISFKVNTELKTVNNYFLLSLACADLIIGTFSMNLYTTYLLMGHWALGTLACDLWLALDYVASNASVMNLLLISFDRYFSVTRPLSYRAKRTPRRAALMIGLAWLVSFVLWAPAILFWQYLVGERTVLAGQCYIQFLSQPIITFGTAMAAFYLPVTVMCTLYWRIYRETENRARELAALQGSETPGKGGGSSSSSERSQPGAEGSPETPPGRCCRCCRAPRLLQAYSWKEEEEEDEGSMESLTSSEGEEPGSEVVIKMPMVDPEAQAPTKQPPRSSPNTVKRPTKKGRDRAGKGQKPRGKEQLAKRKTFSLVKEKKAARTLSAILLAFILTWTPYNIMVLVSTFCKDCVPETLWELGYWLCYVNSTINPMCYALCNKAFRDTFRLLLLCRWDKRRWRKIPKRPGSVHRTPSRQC

For test [13] the target is unchanged. Kind of test: Cholinergic receptor muscarinic 1 (CHRM1) small molecule agonists, cell-based qHTS assay (AID 1963589). Further: nearly all actives have a fitted effect of over 35% in size. Summed up:
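Fluorescent calcium dye reports M1 activation in stably transfected CHO cells. Compounds, 15 concentrations, added after 1 h dye loading at 37 C; kinetic reading at 1 sec intervals.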

In test [14] the target is Beta-2 adrenergic receptor (Homo sapiens) (UniProt P07550). Kind of test: Adrenergic beta2 receptor (ADRB2) small molecule antagonists, cell-based qHTS assay (AID 1963592). Further: series mostly up to about 92 µM; nearly all actives have a fitted effect of over 50% in size. Summed up:
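Assay format: CHO-ADRB2 cells, 18-20hr seeding at 37C/5% CO2, then compound plus 1nM isoproterenol agonist mix for 0.5hr RT. Homogeneous time-resolved fluorescence cAMP detection after 1hr, expressed as 665/615 nm ratio.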

The target in test [15] is D(2) dopamine receptor (Homo sapiens) (UniProt P14416). Kind of test: Dopamine D2 receptor (DRD2) small molecule agonists, cell-based qHTS assay (AID 1963594). Further: nearly all actives have a fitted effect of over 35% in size. Summed up: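 HEK293 cells stably expressing human DRD2, pre-treated with PDE inhibitor Ro20-1724 (0.1 mM final) and compound 10 min at room temperature, then stimulated with NKH477 (200nM […]) for 30 min. cAMP read by HTRF (665/620 nm).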
Chain of D(2) dopamine receptor (Homo sapiens) (P14416 whole entry, looked up): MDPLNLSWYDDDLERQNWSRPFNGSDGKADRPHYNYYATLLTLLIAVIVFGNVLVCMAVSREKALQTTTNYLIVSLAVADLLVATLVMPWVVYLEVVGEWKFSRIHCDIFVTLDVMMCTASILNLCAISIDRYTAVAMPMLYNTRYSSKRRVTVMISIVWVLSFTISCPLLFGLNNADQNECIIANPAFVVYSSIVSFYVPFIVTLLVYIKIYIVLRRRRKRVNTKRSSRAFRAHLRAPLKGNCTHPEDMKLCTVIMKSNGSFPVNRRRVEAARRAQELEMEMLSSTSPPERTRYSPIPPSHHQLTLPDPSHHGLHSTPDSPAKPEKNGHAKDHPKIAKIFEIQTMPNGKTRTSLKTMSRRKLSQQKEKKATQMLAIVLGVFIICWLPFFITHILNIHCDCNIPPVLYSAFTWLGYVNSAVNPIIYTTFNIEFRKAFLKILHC

The target is the same in test [16]. Kind of test: Dopamine D2 receptor (DRD2) small molecule antagonists, cell-based qHTS assay (AID 1963595; active means well fitted inhibition curve with a large enough effect in the signal ratio in the repeat runs, with a control signal flat; the % refers to the signal ratio). Summed up: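 HTRF cAMP read-out at 665 and 620 nm emission (340 nm excitation). Antagonist mode: compounds were tested against 12 nM quinpirole in DRD2-HEK293 cells, with 200 nM NKH477 raising cAMP and 0.1 mM Ro20-1724 blocking its breakdown.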
A short description of test [17]: p53 small molecule agonists, cell-based qHTS assay (AID 1963582; active means well fitted activation curve with a large enough effect in the signal ratio in the repeat runs, not every such curve was filed as active; the % refers to the signal ratio). The method in brief: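 After plating, p53RE-bla cells sat 5 h in the incubator; compounds or DMSO vehicle were pinned in; a 16 h incubation at 37 C followed; FRET substrate was added and, 2 h later at RT, fluorescence was measured.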
Test [18] in a line: cAMP Responsive Elements (CRE) small molecule agonists, cell-based qHTS assay (AID 1963590). The method in brief: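 Compound exposure lasted 3 h at 37 C/5% CO2 in CRE-bla HEK 293T cells grown in assay medium with 10% dialyzed FBS and 25 mM HEPES. Reporter signal came from LiveBLAzer B/G FRET substrate, 2 h, room temperature.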
Test [19] in a line: cAMP Responsive Elements (CRE) small molecule antagonists, cell-based qHTS assay (AID 1963591; active means well fitted inhibition curve with a large enough effect in the signal ratio in the repeat runs, not every such curve was filed as active; the % refers to the signal ratio). The method in brief:
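Stimulation used NKH477 at a final 0.25 uM for 3 h in compound-treated CRE-bla HEK293T cells, seeded 18 h beforehand. Reporter activity was measured with LiveBLAzer B/G FRET substrate after 2 h at room temperature.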

Test [20] is described as follows: p53 small molecule agonists, cell-based qHTS assay with rat liver microsomes: qHTS cell viability counter screen (AID 1963580). Further: nearly all actives have a fitted effect of over 45% in size. The method in brief:
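Cytotoxicity counter screen: intracellular ATP measured by CellTiter-Glo luminescence in the same wells as the beta-lactamase reporter read, on HCT-116 p53RE-bla cells exposed 16 h at 37 C to compounds with rat liver microsomes and NADPH, each 0.5 mg/mL final.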

Results filed as inconclusive are left out. A structure can be active in one record and inactive in another. Activity calls are given as the source filed them. Unless noted, the call rests on the fitted dose curve.

Chain of Beta-2 adrenergic receptor (Homo sapiens) (P07550 whole entry, looked up): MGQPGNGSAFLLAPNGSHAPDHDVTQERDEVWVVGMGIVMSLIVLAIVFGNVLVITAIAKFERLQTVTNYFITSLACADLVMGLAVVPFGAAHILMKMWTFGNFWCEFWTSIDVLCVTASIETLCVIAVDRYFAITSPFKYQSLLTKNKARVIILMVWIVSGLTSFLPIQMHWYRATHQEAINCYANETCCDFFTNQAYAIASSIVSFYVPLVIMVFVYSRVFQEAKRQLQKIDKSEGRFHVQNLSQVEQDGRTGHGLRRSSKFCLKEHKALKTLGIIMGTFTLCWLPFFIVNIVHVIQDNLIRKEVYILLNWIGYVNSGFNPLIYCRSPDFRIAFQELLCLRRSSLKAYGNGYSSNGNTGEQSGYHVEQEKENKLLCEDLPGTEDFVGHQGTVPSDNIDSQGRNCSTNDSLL
Chain of Gonadotropin-releasing hormone receptor (Homo sapiens) (P30968 whole entry, looked up): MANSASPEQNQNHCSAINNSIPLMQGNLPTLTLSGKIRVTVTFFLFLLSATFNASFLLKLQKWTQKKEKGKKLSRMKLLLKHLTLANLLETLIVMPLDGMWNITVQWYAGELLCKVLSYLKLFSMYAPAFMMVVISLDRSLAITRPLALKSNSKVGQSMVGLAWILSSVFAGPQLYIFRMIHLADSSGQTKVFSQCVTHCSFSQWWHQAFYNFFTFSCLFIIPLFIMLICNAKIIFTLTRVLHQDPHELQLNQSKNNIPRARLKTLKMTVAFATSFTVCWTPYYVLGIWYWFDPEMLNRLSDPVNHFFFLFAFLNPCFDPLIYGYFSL
Chain of 5-hydroxytryptamine receptor 2A (Homo sapiens) (P28223 whole entry, looked up): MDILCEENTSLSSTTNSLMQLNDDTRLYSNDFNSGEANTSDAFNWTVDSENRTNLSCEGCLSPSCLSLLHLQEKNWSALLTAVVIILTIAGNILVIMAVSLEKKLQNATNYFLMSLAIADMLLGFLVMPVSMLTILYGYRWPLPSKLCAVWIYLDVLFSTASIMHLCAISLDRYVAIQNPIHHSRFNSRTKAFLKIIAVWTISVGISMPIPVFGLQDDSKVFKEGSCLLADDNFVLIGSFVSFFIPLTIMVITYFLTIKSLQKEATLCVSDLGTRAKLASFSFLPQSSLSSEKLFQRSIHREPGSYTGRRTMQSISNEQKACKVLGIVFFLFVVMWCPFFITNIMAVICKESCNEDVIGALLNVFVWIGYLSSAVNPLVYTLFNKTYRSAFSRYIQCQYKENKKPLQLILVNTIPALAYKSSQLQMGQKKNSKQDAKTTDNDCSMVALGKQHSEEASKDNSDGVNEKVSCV
Chain of KiSS-1 receptor (Homo sapiens) (Q969F8 whole entry, looked up): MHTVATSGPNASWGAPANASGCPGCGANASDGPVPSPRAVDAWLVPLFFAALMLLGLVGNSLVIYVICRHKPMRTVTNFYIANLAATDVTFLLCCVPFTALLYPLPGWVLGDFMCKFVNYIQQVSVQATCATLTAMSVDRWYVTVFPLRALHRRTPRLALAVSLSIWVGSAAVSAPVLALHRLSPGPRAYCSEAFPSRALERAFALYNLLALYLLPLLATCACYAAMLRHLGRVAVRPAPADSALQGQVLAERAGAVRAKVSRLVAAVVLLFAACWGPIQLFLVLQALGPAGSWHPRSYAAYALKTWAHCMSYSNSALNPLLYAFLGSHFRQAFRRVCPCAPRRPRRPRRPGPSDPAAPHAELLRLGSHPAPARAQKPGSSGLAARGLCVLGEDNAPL

Consider `O=c1oc2ccccc2c(O)c1C(CC(O)c1ccc(-c2ccc(Br)cc2)cc1)c1ccccc1` (configuration not stated), for which the Potency result in test [1], in test [2], in test [3], in test [4], in test [5] and in [6] was “inactive” throughout. The Potency entry in [7], in test [8], in test [10], in test [11], in test [13] and in test [14] was “inactive” in each case. The Potency entry in test [15] and in test [16] was “inactive” each time. For the same compound, the Potency in test [9] was 19.3 µM (active); in test [12] it was 25.1 µM (active).

As to `Nc1c(Oc2ccccc2)cc(O)c2c1C(=O)c1ccccc1C2=O`, the Potency result in test [1], in [2], in [3], in test [4], in [5] and in [6] was “inactive” each time. Besides, the Potency entry in [7], in test [8], in [17], in test [10], in test [11] and in [12] was “inactive” each time. In addition, the Potency entry in test [13], in [18], in test [19], in test [14], in test [15] and in test [16] was “inactive” throughout.

For the compound `CC(C)(C)OOC(C)(C)CCC(C)(C)OOC(C)(C)C`, the Potency entry in test [1], in test [2], in test [3], in test [4], in [5] and in test [6] was “inactive” each time. Also, the Potency result in [7], in test [8], in [9], in test [10], in [11] and in test [12] was “inactive” throughout. Further, the Potency result in test [13], in test [18], in [19], in test [14] and in test [16] was “inactive” throughout.

In the case of `CSc1nc(NC(C)C)nc(NC(C)C)n1`, the Potency entry in [1], in test [2], in [3], in test [4], in test [5] and in [6] was “inactive” each time. The Potency result in [8], in test [20], in test [17], in [10], in test [11] and in test [12] was “inactive” in each case. The Potency result in test [13], in test [19], in test [14], in [15] and in [16] was “inactive” each time.

`Cc1ccc(OP(=O)(Oc2ccc(C)cc2)Oc2ccc(C)cc2)cc1`: the Potency result in test [1], in [3], in test [4], in test [5], in test [6] and in test [8] was “inactive” throughout. Moreover, the Potency result in [20], in test [17], in test [10], in [11], in test [12] and in test [13] was “inactive” in each case. For the same compound, the Potency entry in test [18], in [19], in test [14], in test [15] and in test [16] was “inactive” in each case. For the same compound, the Potency in [2] is 61 µM (active) and inactive.

As for `Nc1ccccc1C(=O)OCC(O)CO` (configuration not stated), the Potency result in test [1], in [2], in test [3], in test [4], in [5] and in test [6] was “inactive” throughout. For the same compound, the Potency entry in test [8], in [20], in [9], in test [17], in [11] and in [12] was “inactive” throughout. The Potency result in test [13], in test [18], in test [19], in test [14], in [15] and in test [16] was “inactive” throughout.

Take `C1=Cc2cccc3cccc1c23`: the Potency entry in test [1], in [3], in [4], in [5], in [6] and in test [8] was “inactive” in each case. Moreover, the Potency result in test [10], in test [11], in test [12], in test [13], in test [18] and in test [19] was “inactive” in each case. Moreover, the Potency result in test [14], in test [15] and in [16] was “inactive” each time. Also, the Potency in test [2] is 23.9 µM (active) and inactive.

As for `O=C(O)C(Cl)Br` (configuration not stated), the Potency result in test [1], in [2], in test [3], in [4], in [5] and in [6] was “inactive” throughout. Besides, the Potency entry in [8], in test [20], in test [9], in test [10], in [11] and in test [12] was “inactive” in each case. Also, the Potency entry in [13], in [18], in test [14], in test [15] and in test [16] was “inactive” each time.
